Results from the supplement of paper PMC3545927.
The list shows a part of the results. How many sequences the whole screen found active is unknown.

B1: HC2419 (peptide)
chain: CAEVPCHRPPAGNASASA
B2: HC1414 (peptide)
chain: CAEACSLTPPAGNASASA
B3: FS-2794 (peptide)
chain: CARRRRQEEKAGNASASA
B4: FS-3067 (peptide)
chain: CARRRRSMDPAGNASASA
B5: FS-2601 (peptide)
chain: CARRTRFISLAGNASASA
B6: FS-2521 (peptide)
chain: CARRTRSRSPAGNASASA
B7: FS-2076 (peptide)
chain: CARRRRELDPAGNASASA
B8: FS-2598 (peptide)
chain: CARRRRQLDPAGNASASA
B9: FS-1790 (peptide)
chain: CARRTRSFSWAGNASASA
B10: HC1660 (peptide)
chain: CALAAGVGIYAGNASASA
B11: HC715 (peptide)
chain: CAVGWPAPQGAGNASASA
B12: HC2340 (peptide)
chain: CAECPCHRPSAGNASASA
B13: HC891 (peptide)
chain: CATVDFSLDPAGNASASA
B14: FS-2650 (peptide)
chain: CARATRFWDPAGNASASA
B15: FS-1867 (peptide)
chain: CARRRRELEPAGNASASA
B16: FS-2520 (peptide)
chain: CARRTRDLDPAGNASASA
B17: HC213 (peptide)
chain: CAPSWGPTDPAGNASASA
B18: FS-209 (peptide)
chain: CAWGPRFKRLAGNASASA
B19: FS-315 (peptide)
chain: CAWGNRFKKLAGNASASA
B20: FS-317 (peptide)
chain: CAWGSRFKKLAGNASASA
B21: FS-269 (peptide)
chain: CALGPRFKRLAGNASASA
B22: HC858 (peptide)
chain: CAHSKKKCDEAGNASASA
B23: HC2499 (peptide)
chain: CASPPCSAHLAGNASASA
B24: HC1989 (peptide)
chain: CAYVCCSMSYAGNASASA
B25: HC2037 (peptide)
chain: CAVVSCSMSYAGNASASA
B26: FS-561 (peptide)
chain: CARVYRQKRSAGNASASA
B27: HC2319 (peptide)
chain: CAPVPCHRPSAGNASASA
B28: FS-620 (peptide)
chain: CAPVFRQKRSAGNASASA
B29: FS-1002 (peptide)
chain: CAGPKDQKRSAGNASASA
B30: FS-1387 (peptide)
chain: CAPVPRQKRSAGNASASA
B31: FS-1213 (peptide)
chain: CAIHRRTPRSAGNASASA
B32: FS-557 (peptide)
chain: CAPVPRQRRPAGNASASA

Target: furin, P09958
Sequence (P09958 whole entry): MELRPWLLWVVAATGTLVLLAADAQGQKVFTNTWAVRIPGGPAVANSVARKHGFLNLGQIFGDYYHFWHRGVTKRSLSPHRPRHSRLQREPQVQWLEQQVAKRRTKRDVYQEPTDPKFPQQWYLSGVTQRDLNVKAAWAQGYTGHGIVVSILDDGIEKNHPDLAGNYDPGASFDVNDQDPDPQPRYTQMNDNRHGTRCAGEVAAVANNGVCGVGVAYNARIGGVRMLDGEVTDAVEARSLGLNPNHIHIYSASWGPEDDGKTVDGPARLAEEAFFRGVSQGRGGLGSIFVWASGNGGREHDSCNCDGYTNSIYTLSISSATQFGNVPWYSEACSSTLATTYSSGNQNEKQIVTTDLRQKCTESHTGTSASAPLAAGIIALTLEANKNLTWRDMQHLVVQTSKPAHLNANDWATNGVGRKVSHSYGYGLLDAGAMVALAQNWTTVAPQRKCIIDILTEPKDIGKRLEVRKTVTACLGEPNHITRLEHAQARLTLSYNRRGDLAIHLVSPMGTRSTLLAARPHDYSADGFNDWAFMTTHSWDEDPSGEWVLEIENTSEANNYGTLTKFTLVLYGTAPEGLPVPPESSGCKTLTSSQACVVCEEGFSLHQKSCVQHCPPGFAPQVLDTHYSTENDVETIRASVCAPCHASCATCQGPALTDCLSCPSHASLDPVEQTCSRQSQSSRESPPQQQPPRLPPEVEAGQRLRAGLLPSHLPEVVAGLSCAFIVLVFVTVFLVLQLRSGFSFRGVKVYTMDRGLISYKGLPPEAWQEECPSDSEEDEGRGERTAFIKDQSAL
Test: furin cleavage Z-score vs untreated control; higher = more cleavage, active = 3.5 or more, inactive = 1 or less, 8 variable residues between constant flanks
Method in brief: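 Peptides 8 residues long, fused to a cDNA oligonucleotide, were fixed to magnetic beads by the N-terminus and exposed to purified furin. The 0.01 ml reactions contained 50 mM HEPES pH 7.5 with CaCl2 and NaCl at 1:10 enzyme:substrate and ran 7.5, 15 or 30 min. For the cleavage Z-score, log counts of sequenced released DNA were compared with furin-free reactions, lowess-adjusted and scaled by median absolute deviation.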

Row | Sequence | furin cleavage Z-score (7.5 min) | furin cleavage Z-score (15 min) | furin cleavage Z-score (30 min)
1 | B1 | -0.0603 (inactive) | 1.24 | -0.795 (inactive)
2 | B2 | 0.244 (inactive) | -0.208 (inactive) | -0.022 (inactive)
3 | B3 | -0.167 (inactive) | 1.69 | -1.54 (inactive)
4 | B4 | 8 (active) | 9.64 (active) | 7.14 (active)
5 | B5 | -0.682 (inactive) | 1.63 | 1.87
6 | B6 | 2.04 | 2.53 | 4.49 (active)
7 | B7 | 11.6 (active) | 10.7 (active) | 8.52 (active)
8 | B8 | 8.96 (active) | 10.1 (active) | 7.56 (active)
9 | B9 | 0.729 (inactive) | 1.95 | 2.68
10 | B10 | 0.247 (inactive) | -0.366 (inactive) | 0.0629 (inactive)
11 | B11 | 0.307 (inactive) | 1.62 | 0.189 (inactive)
12 | B12 | 0.0178 (inactive) | -0.268 (inactive) | -1.23 (inactive)
13 | B13 | -0.614 (inactive) | -1.09 (inactive) | -1.01 (inactive)
14 | B14 | -0.242 (inactive) | -0.738 (inactive) | 0.257 (inactive)
15 | B15 | 10.9 (active) | 11 (active) | 7.47 (active)
16 | B16 | 8.58 (active) | 8.71 (active) | 7.24 (active)

Row | Sequence | furin cleavage Z-score (7.5 min) | furin cleavage Z-score (15 min) | furin cleavage Z-score (30 min)
17 | B17 | -0.72 (inactive) | -1.18 (inactive) | 1.35
18 | B18 | 6.86 (active) | 8.43 (active) | 8.5 (active)
19 | B19 | -1.19 (inactive) | 0.33 (inactive) | -1.11 (inactive)
20 | B20 | 0.17 (inactive) | -0.284 (inactive) | 0.58 (inactive)
21 | B21 | 9.05 (active) | 10.1 (active) | 9.85 (active)
22 | B22 | 0.938 (inactive) | -0.00521 (inactive) | -0.176 (inactive)
23 | B23 | 1.04 | -0.446 (inactive) | 0.95 (inactive)
24 | B24 | 0.374 (inactive) | -0.0389 (inactive) | 0.11 (inactive)
25 | B25 | 0.59 (inactive) | -1.65 (inactive) | 0.705 (inactive)
26 | B26 | 12.1 (active) | 12.4 (active) | 9.77 (active)
27 | B27 | 0.318 (inactive) | 1.19 | 0.255 (inactive)
28 | B28 | 14.1 (active) | 12.3 (active) | 9.55 (active)
29 | B29 | 0.96 (inactive) | 0.905 (inactive) | 0.353 (inactive)
30 | B30 | 10.9 (active) | 10.8 (active) | 8.52 (active)
31 | B31 | 10.3 (active) | 8.47 (active) | 7.15 (active)
32 | B32 | 1.31 | 0.43 (inactive) | -0.0302 (inactive)
